According to PubChem BioAssay (NCI):
This is part of a sample that, as a whole, favours compounds with a hit. Of some 83,000 tested, about 20% had one in any assay.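 Interpretation: 100, growth as untreated; towards 0, rising growth inhibition; 0, no net growth; 0 to -100, cell death. Compounds scoring below 10 were considered active.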 Unmarked numbers belong to inactive results. Active and inactive are the calls of the source.

test system: NCI-H322M lung; assay: NCI-60 one-dose screen, 48 h (100 = growth as untreated, 0 = no growth, -100 = all killed); conditions: 10 µM unless noted

| SMILES | growth |
| --- | --- |
| COc1ccc(/C=N\Nc2nc(SCCC(C)C)nc(-c3ccc(OC)cc3)c2C#N)cc1 | 80.8% |
| CC(C)=CCCC(C)c1ccc(C)c2c1OCN(CCCCCO)C2 (stereo not drawn) | 102% |
| CCCCCN1C(=O)/C(=c2\sc3n(c2=O)C2C(NN=3)N(CC)C(=O)N2CC)c2ccccc21 (stereo not drawn) | 21.2% |

test system: HOP-62 NSCLC; assay: as above; conditions: 10 µM unless noted

| SMILES | growth |
| --- | --- |
| O=c1c2ccccc2n2cnc3ccc(Cl)c1c32 | 93.1% |
| CCN(CC)CC(O)COc1c(Br)c(Br)c(Br)c2c1OC(C)(C)C2 (stereo not drawn) | 96.8% |
| N#Cc1c(-c2ccccc2)cc(-c2ccccc2)n(CCCC(=O)Nc2ccccc2N)c1=O | 64.7% |
| CC1OC(n2c3ccccc3c3c4c(c5c6ccccc6[nH]c5c32)C(=O)N(CCN2CCCC2)C4=O)CC(O)C1O (stereo not drawn) | 35.2% |
| CCOC(=O)NC(C)C | 93.4% |
| COc1ccc2[nH]c(C(=O)N3CCN(C(=O)OCc4ccc5c(Cl)cc(Cl)c(O)c5n4)CC3)cc2c1 | -61.5% (active) |
| O=C(/C=C/c1ccccc1)Nc1ncc(Cc2ccccc2Cl)s1 | 18.9% |
| COC12C=C/C(=C(/C(=O)OCc3ccncc3)C(=O)CCCCCCCCC3(OC)C=C/C(=C(/C(=O)OCc4ccncc4)C(=O)CCCCCCCC1)O3)O2 | 16.7% |
| CC(C)=CC(=O)OCC(=O)O[C@@H]1C[C@]2(C(C)C)O[C@@]1(C)[C@@H]1CC[C@@H](C)[C@H]1[C@@H]2OC(=O)/C=C/c1ccccc1 | 96.7% |
| COc1ccc(Cc2cnc(NC(=O)c3cc(C)oc3C)s2)cc1 | 53% |
| NC(Cc1ccc(O)c([N+](=O)[O-])c1)C(=O)O (stereo not drawn) | 105% |
| CC(C)COc1nc2c(c(=O)n(C)c(=O)n2C)n1C | 99% |
| CCc1ccccc1-n1c(-c2ccc(OC)cc2)cc(-c2ccc(OC)cc2)c(C#N)c1=O | 67.5% |
| CCCCCOC(=O)c1c(C)[nH]c(/C=C2\N=C(c3ccc[nH]3)C=C2OC)c1C | -17.8% (active) |
| CCCCCC(/C=N\NC(=S)N/N=C/C(=C/c1ccccc1)CCCCC)=C\c1ccccc1 | 72.7% |
| O=C(c1nn(-c2ccccc2)c2c1CC(NCc1ccc(F)cc1)CC2)N1CCCCC1 (stereo not drawn) | 114% |
| CCOC(=O)c1cc2c(n1Cc1cc(OC)c(OC)c(OC)c1)-c1nc(N)sc1CCC2 | 44.3% |
| COC(=O)CC[C@H](C)[C@H]1CC[C@H]2[C@@H]3CC[C@@H]4CC5(CC[C@]4(C)[C@H]3CC(=O)[C@]12C)Nc1ccccc1NC5=NC(C)(C)C (stereo partly drawn) | 84.3% |
| CCN(CC)CCCCCNc1cc(OC(=O)c2ccc(Cl)cc2)cc2cccnc12 | 95.8% |
| CC1CCc2c(C(=O)Nc3ncc(Cc4cccc([N+](=O)[O-])c4)s3)csc2C1 (stereo not drawn) | 26.8% |

| SMILES | growth |
| --- | --- |
| COCCNC(=O)Nc1ccc2nc(-c3cccs3)c(-c3cccs3)nc2c1 | 101% |
| OCCn1cc(-c2nc(-c3c[nH]c4ncccc34)cs2)c2cc(F)ccc21 | 71.9% |
| N#Cc1ccc(O)c(C2=NCC(c3ccccc3)O2)c1 (stereo not drawn) | 29.7% |
| C#CCOC(=O)/C=C/c1cn(-c2ccccc2)nc1-c1ccc(OC)cc1 | 93% |
| CCCC/C(CC)=N\NS(=O)(=O)c1ccc([N+](=O)[O-])cc1 | 96.7% |
| Nc1n[nH]c2cccc(C#Cc3cccc(NC(=O)c4cc(F)cc(C(F)(F)F)c4)c3)c12 | 95.2% |
| O=C1/C(=C/c2ccccc2O)CC/C1=C\c1ccccc1O | 94% |
| Cn1cc(-c2csc(-c3cn(C(=O)OC(C)(C)C)c4ccc(Br)cc34)n2)c2ccnc(Cl)c21 | 68.5% |
| O=C(Nc1cccc(-c2ccc(N3CCOCC3)nn2)c1)Nc1cccc(C(F)(F)F)c1 | 76.8% |
| COc1cc(-c2nccc3[nH]c(-c4ccc5cc[nH]c5c4)nc23)cc(OC)c1OC | -19.6% (active) |
| C=CC[Se]C(=O)Cc1c(C)n(C(=O)c2ccc(Cl)cc2)c2ccc(OC)cc12 | -16.6% (active) |
| Cc1cc(C(=O)O)c(C)n1-c1cccc(C(=O)O)c1 | 96.7% |
| COCCOc1cc2ncnc(N3CCN(c4cc(S(C)(=O)=O)c(C)cc4Cl)CC3)c2cc1OCCOC | 100% |
| O=C(N(c1ccccc1)c1ccccc1)n1cc(I)c2nc(Cl)nc(Cl)c21 | 43.9% |
| C=CCn1c(SCC(=O)Nc2ccc(C(=O)/C=C/c3ccc(Cl)cc3)cc2)nnc1-c1ccc(Br)cc1 | 104% |
| C=CCN=c1sc2c(n1NC(=O)c1cc3ccc1CCc1ccc(cc1)CC3)C(=O)c1ccccc1C2=O | 19.5% |
| Nc1c(C(=O)Nc2ccccc2F)sc2nc3c(cc12)CCCC3 | 23.7% |
| COc1ccc(/C=N\Nc2nc(SCCC(C)C)nc(-c3ccc(OC)cc3)c2C#N)cc1 | 18.4% |
| CC(C)=CCCC(C)c1ccc(C)c2c1OCN(CCCCCO)C2 (stereo not drawn) | 92.5% |
| CCCCCN1C(=O)/C(=c2\sc3n(c2=O)C2C(NN=3)N(CC)C(=O)N2CC)c2ccccc21 (stereo not drawn) | 9.45% (active) |
